Laboratory results: PubChem BioAssay (EPA / NIEHS)
Records with an inconclusive call do not appear. Calls of active or inactive are those of the source. The calls were made as follows: active = hit-call score of the fitted dose curve at least 0.9, where 1 is the maximum; inconclusive = response in the unintended direction; inactive = score below 0.9.

Tests used:
[1] = molecular target: Cellular tumor antigen p53 (Homo sapiens) (UniProt P04637); assay: TOX21_p53_BLA_p2_ratio: Tox21 HCT-116 p53 Agonism Beta-lactamase Assay, Ratio, Phase 2 (AID 2283592)
Cellular tumor antigen p53 (Homo sapiens), sequence (P04637 whole entry, looked up): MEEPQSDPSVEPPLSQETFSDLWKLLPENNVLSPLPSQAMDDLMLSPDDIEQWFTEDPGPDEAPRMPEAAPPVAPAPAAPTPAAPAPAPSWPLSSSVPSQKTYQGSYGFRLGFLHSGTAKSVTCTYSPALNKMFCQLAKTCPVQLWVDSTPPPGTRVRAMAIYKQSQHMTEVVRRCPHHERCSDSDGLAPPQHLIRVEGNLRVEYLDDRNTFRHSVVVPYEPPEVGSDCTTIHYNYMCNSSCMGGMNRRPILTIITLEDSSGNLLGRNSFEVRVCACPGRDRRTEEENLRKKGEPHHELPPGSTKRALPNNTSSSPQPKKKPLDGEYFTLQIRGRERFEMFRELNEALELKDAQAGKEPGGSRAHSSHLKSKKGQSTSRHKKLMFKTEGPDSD
In short: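 Ratio endpoint: beta-lactamase cleavage of CCF4-AM, blue (460 nm) over green (530 nm). HCT116 reporter line; 16 h treatment, 37C; substrate 2 h RT.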

[2] = TOX21_p53_BLA_p3_viability: Viability Assessment in the Tox21 HCT-116 p53 Agonism Beta-lactamase Assay, Phase 3 (AID 2283593);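 also: cells exposed to compound for 16 h before reading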
In short: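 HCT-116 cells (4000/well) rested 5 h at 37C, then got DMSO compounds by pin tool (217-fold dilution) for 16 h at 37C, 5% CO2. After the bla read, CellTiter-Glo was added and luminescence read at 30 min, room temperature.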

[3] = molecular target: Cellular tumor antigen p53 (Homo sapiens) (UniProt P04637); assay: TOX21_p53_BLA_p3_ratio: Tox21 HCT-116 p53 Agonism Beta-lactamase Assay, Ratio, Phase 3 (AID 2283596)
In short: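 Cells were seeded at 4000/well, rested 5 h at 37C, then dosed with DMSO compound solutions (217-fold dilution) for 16 h. CCF4-AM substrate was loaded for 2 h at room temperature, and the 460/530 nm emission ratio was fitted for gain of signal versus DMSO.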

[4] = TOX21_p53_BLA_p4_viability: Viability Assessment in the Tox21 HCT-116 p53 Agonism Beta-lactamase Assay, Phase 4 (AID 2283597);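 also: hits lower the luminescence signal meaning cytotoxicity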
In short: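 Cytotoxicity was inferred from loss of CellTiter-Glo luminescence. HCT116 cells had been dosed with compounds after 5 h plating, incubated 16 h at 37C and 5% CO2, and exposed to the CCF4-AM substrate for 2 h.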

[5] = molecular target: Cellular tumor antigen p53 (Homo sapiens) (UniProt P04637); assay: TOX21_p53_BLA_p5_ratio: Tox21 HCT-116 p53 Agonism Beta-lactamase Assay, Ratio, Phase 5 (AID 2283599)
In short: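 HCT-116 cells carrying a p53-inducible beta-lactamase reporter were seeded at 4000 cells/well and dosed after 5 h with compound in DMSO (217-fold dilution). After 16 h at 37C, CCF4-AM substrate was added for 2 h, and the 460/530 nm emission ratio was scored as gain-of-signal versus DMSO.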

[6] = molecular target: Cellular tumor antigen p53 (Homo sapiens) (UniProt P04637); assay: TOX21_p53_BLA_p4_ratio: Tox21 HCT-116 p53 Agonism Beta-lactamase Assay, Ratio, Phase 4 (AID 2283601)
In short: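 HCT116 cells carrying an inducible beta-lactamase reporter were plated at 4000 cells/well, rested 5 h, then exposed to compounds in DMSO (217-fold dilution) for 16 h at 37C. CCF4-AM substrate was loaded 2 h at room temperature; 460/530 nm emission ratio scored gain-of-signal versus DMSO.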

[7] = molecular target: Thyroid hormone receptor alpha (Rattus norvegicus) + Thyroid hormone receptor beta (Rattus norvegicus) (UniProt P18113+P63059); assay: TOX21_TR_LUC_GH3_Antagonist_Followup: Tox21 GH3 Thyroid Hormone Receptor Antagonism Luciferase Follow-Up Assay (AID 2283942)
In short: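 In a GH3 luciferase reporter line, test chemicals spanning 92 uM to 5nM final are co-incubated 24 h with 1.0 nM T3. Activity is expressed as relative luminescence units and analysed relative to DMSO.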

THRA (gene 7067) = THRA (gene 7067) (UniProt P10827); assay: TOX21_TRA_COA_Antagonist_Followup_ratio: Tox21 Thyroid Hormone Receptor alpha Antagonism through Coactivator Recruitment Follow-Up Assay, Ratio (AID 2283953)
THRA (gene 7067), sequence (P10827 whole entry, looked up, the tested form may be a part): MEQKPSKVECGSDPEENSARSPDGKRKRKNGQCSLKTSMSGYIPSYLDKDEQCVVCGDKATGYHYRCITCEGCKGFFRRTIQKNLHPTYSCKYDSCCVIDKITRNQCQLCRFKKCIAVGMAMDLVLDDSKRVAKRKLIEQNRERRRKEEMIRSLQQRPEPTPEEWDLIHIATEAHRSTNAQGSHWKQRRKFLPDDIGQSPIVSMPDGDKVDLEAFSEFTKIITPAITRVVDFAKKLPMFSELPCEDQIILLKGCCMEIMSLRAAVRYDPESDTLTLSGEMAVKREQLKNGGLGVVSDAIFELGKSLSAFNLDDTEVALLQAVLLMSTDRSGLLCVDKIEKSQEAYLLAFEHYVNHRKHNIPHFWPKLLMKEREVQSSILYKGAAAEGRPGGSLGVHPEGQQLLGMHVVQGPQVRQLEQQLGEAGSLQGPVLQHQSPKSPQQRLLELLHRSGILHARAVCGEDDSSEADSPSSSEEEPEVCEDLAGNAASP
In short: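 GST-TRα LBD 2.5 nM, BSA 0.10%, + cpd; then FITC-SRC-2 peptide 200 nM + Tb-anti-GST Ab 2 nM. TR-FRET ratio 520/495 nm. Norm: DMSO = 0%, T3 = 100%.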

THRB (gene 7068) [8] = molecular target: THRB (gene 7068) (UniProt P10828); assay: TOX21_TRB_BLA_Antagonist_Followup_ratio: Tox21 Thyroid Hormone Receptor beta Antagonism Beta-lactamase (BLA) Follow-Up Assay, Ratio (AID 2283958)
THRB (gene 7068), sequence (P10828 whole entry, looked up, the tested form may be a part): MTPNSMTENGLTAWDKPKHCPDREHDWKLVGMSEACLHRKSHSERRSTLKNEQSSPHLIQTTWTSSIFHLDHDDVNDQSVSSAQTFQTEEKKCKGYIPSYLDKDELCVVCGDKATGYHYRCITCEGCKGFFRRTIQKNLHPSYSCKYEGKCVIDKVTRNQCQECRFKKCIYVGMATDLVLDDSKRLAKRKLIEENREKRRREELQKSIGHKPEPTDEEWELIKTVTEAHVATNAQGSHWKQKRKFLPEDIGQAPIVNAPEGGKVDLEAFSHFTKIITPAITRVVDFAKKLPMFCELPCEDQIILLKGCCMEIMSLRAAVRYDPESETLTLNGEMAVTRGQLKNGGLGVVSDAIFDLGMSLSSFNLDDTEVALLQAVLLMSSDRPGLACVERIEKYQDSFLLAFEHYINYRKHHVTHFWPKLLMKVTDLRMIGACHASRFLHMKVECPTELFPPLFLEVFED
In short: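 Cells were plated and allowed to attach for 5 h, then dosed with compounds in DMSO at 11 concentrations for 18 h at 37C. Beta-lactamase reporter activity was measured via CCF4-AM FRET as the 460:530 nm ratio.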

THRB (gene 7068) [9] = molecular target: THRB (gene 7068) (UniProt P10828); assay: TOX21_TRB_COA_Antagonist_Followup_ratio: Tox21 Thyroid Hormone Receptor beta Antagonism through Coactivator Recruitment Follow-Up Assay, Ratio (AID 2283967)
In short: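 Coactivator (SRC-2) recruitment to purified GST-TRβ ligand-binding domain is monitored by terbium-to-fluorescein energy transfer, emission ratio 520:495 nm. DMSO wells define 0% and T3 wells 100% activity.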

[10] = molecular target: Retinoic acid receptor RXR-alpha (Homo sapiens) (UniProt P19793); assay: TOX21_TR_RXR_BLA_Antagonist_Followup_ratio: Tox21 Thyroid Hormone Receptor beta Retinoid X Receptor alpha (RXRa) Antagonism Beta-lactamase (BLA) Follow-Up Assay, Ratio (AID 2283972)
Retinoic acid receptor RXR-alpha (Homo sapiens), sequence (P19793 whole entry, looked up): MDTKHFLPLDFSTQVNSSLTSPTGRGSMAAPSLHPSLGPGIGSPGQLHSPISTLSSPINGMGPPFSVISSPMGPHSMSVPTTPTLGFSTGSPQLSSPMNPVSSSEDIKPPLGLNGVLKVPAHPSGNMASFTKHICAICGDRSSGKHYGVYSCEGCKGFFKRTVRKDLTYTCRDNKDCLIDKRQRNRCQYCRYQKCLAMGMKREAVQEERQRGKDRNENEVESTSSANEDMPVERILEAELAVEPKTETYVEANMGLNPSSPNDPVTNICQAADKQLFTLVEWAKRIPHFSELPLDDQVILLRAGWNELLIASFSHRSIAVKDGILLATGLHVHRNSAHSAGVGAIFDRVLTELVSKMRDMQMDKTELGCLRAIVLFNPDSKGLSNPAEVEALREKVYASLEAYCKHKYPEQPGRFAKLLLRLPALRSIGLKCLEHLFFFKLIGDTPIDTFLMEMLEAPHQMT
In short: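 RXRa-UAS-bla HEK293T cells in phenol red-free DMEM with 2% charcoal-stripped FBS; compounds at 11 concentrations in triplicate, 16 h at 37C. LiveBLAzer FRET-B/CCF4-AM substrate 2 h at room temperature; read as 460:530 nm ratio versus DMSO.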

[11] = TOX21_TR_RXR_BLA_Antagonist_Followup_viability: Viability Assessment in the Tox21 Thyroid Hormone Receptor beta Retinoid X Receptor alpha (RXRa) Antagonism Beta-lactamase (BLA) Follow-Up Assay (AID 2283979)
In short: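 RXRa-UAS-bla HEK293T cells seeded 2,500/well in phenol red-free DMEM with 2% charcoal-stripped FBS, attached 5 h, then exposed to compounds at 11 concentrations in triplicate for 16 h at 37C/5% CO2. Viability read by CellTiter-Glo ATP luminescence; bidirectional fit versus DMSO.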

Measured: AC50

CN1C(=O)[C@@H](NC(=O)c2cc3ccccc3[nH]2)N=C(c2ccccc2)c2ccccc21
active: THRB (gene 7068) [8] 10.7 µM
inactive: all other assays above
